Results published in PubChem BioAssay.
Calls of active or inactive are those of the source. How the calls were made is not given here.

Experiments:
[1] = Recombinant Mtb pantothenate synthetase (PanC) inhibitors, coupled enzyme, confirmatory (AID 375); settings: coupled enzyme assay; measured here: coupling enzymes IC50 repeat trials unless noted;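 on inhibition: 0% = full reaction with vehicle and 100% = no enzyme background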
[2] = molecular target: Pantothenate synthetase (Mycobacterium tuberculosis (strain ATCC 25618 / H37Rv)) (UniProt P9WIL5); experiment: as above; settings: coupled enzyme assay; at 10 µM, stronger effect = higher value
Chain of Pantothenate synthetase (Mycobacterium tuberculosis (strain ATCC 25618 / H37Rv)) (P9WIL5 whole entry, looked up): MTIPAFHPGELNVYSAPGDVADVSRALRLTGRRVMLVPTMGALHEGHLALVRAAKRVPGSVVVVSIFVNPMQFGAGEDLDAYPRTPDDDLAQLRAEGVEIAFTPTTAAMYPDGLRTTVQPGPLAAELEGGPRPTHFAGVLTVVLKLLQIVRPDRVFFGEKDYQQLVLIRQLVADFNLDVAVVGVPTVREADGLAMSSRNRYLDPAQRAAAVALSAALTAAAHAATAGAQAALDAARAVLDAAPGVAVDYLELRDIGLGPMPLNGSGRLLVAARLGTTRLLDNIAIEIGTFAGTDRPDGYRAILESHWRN

Cc1ccc(Cn2ccc(NC(=O)c3cc(-c4cccs4)on3)n2)cc1
IC50 [1]: > 100 µM
inhibition [2]: 3% (inactive)

COc1ccc(OC)c(-c2cc(C(=O)NCc3cccs3)no2)c1
inhibition [2]: 0% (inactive)

O=C(NCc1ccco1)c1cnn2c(C(F)(F)F)cc(-c3ccco3)nc12
inhibition [2]: 4% (inactive)

O=C(NCc1ccco1)c1cc2c(s1)CSC2
inhibition [2]: 0% (inactive)

C1=CC2CC1CC2CN1CCN(c2ccccc2)CC1 (configuration not stated)
inhibition [2]: 5% (inactive)

Cc1ccccc1Cn1nc(C)c(NC(=O)c2noc3c2CC(C(C)(C)C)CC3)c1C (configuration not stated)
IC50 [1]: > 100 µM
outcome [2]: inactive

COc1ccccc1N1CCN(C(=O)CSc2nc3ncnc(N)c3[nH]2)CC1
inhibition [2]: 8% (inactive)

COc1ccc(N2CCC(CNS(=O)(=O)c3cccc(C(F)(F)F)c3)C2)cc1 (configuration not stated)
inhibition [2]: 5% (inactive)

Cc1ccccc1Cn1cc(NC(=O)c2noc3c2CC(C(C)(C)C)CC3)cn1 (configuration not stated)
IC50 [1]: > 100 µM
outcome [2]: active

Cc1ccc(Cn2ccc(NC(=O)c3cc(-c4ccccc4)on3)n2)cc1
IC50 [1]: > 100 µM
outcome [2]: inactive

CCc1cc2c(CN3CCN(CCO)CC3)cc(=O)oc2cc1O
inhibition [2]: 0% (inactive)

COc1ccc(C(=O)N2CCN(C3CCC(c4ccccc4)CC3)CC2)cc1OC (configuration not stated)
inhibition [2]: 2% (inactive)

Cc1ccc(Cn2ccc(NC(=O)c3cc(-c4ccco4)on3)n2)cc1
IC50 [1]: > 100 µM
outcome [2]: inactive

COc1ccc(-c2cc(C(=O)Nc3cc(C)n(Cc4ccc(Cl)cc4)n3)no2)cc1OC
IC50 [1]: > 100 µM
outcome [2]: inactive

COc1ccc2c(c1)CCc1c(C(=O)Nc3ccn(Cc4ccc(C)cc4)n3)noc1-2
IC50 [1]: > 100 µM
outcome [2]: inactive

CCOC(=O)CNC(=O)Nc1ccccc1C(=O)OC
inhibition [2]: 6% (inactive)

COc1ccccc1OCCCn1c(=O)oc2ccccc21
inhibition [2]: 0% (inactive)

COc1ccccc1-c1cc(C(=O)Nc2cc(C)n(Cc3ccc(Cl)cc3)n2)no1
IC50 [1]: > 100 µM
outcome [2]: inactive

CCOC(OCC)P(=O)(C(C)C)C(C)C
inhibition [2]: 0% (inactive)

COc1ccc(C)cc1S(=O)(=O)N(C)CC(=O)Nc1ccc2c(c1)OCCO2
inhibition [2]: 2% (inactive)

COc1ccc2c(c1)CCc1c(C(=O)Nc3cc(C)n(Cc4ccc(Cl)cc4)n3)noc1-2
IC50 [1]: > 100 µM
outcome [2]: inactive

Cc1cc(NC(=O)c2noc3c2CCCC3)nn1Cc1ccc(Cl)cc1
IC50 [1]: > 100 µM
outcome [2]: inactive

Cc1ccc(Cn2ccc(NC(=O)c3noc4c3CCCCC4)n2)cc1
IC50 [1]: > 100 µM
outcome [2]: inactive

Cc1cc(NC(=O)c2noc3c2CCCCC3)nn1Cc1ccc(Cl)cc1
IC50 [1]: > 100 µM
outcome [2]: inactive

Cc1nc(NC2=NCN(CCCN3CCOCC3)CN2)nc2c(C)cccc12
inhibition [2]: 0% (inactive)

CSc1nc(NC(C)(C)C)nc(Oc2ccc(=O)[nH]n2)n1
inhibition [2]: 0% (inactive)

CN(C)/C=C1\N=C(c2ccc(Cl)cc2Cl)OC1=O
inhibition [2]: 0% (inactive)

COc1cccc(CN2C(=O)C3(C(C#N)=C(N)OC4=C3C(=O)CCC4)c3ccccc32)c1 (configuration not stated)
inhibition [2]: 0% (inactive)

COc1ccc(CCNS(=O)(=O)c2ccc3oc(C(=O)O)c(C)c3c2)cc1OC
inhibition [2]: 0% (inactive)

COc1ccccc1OCC(=O)N1CCNC1=O
inhibition [2]: 0% (inactive)

O=c1c2ccccc2nc(SCc2cn3ccsc3n2)n1-c1ccc(F)cc1
inhibition [2]: 0% (inactive)

CCn1cc(C(=O)NCc2ccccc2OC)c(=O)c2cc(S(=O)(=O)N(C)C)ccc21
inhibition [2]: 0% (inactive)

C[C@]12CCC(=O)C=C1CC[C@@H]1[C@@H]2[C@@H](O)C[C@@]2(C)[C@H]1CC[C@]2(O)C(=O)CO
inhibition [2]: 0% (inactive)

COc1ccc2c(c1)OC(O)(C(F)F)CC2=O (configuration not stated)
inhibition [2]: 0% (inactive)

CSc1ccccc1NC(=O)CN(c1ccccc1)S(=O)(=O)N(C)C
inhibition [2]: 3% (inactive)

CCOC(=O)C1CCN(Cc2ccc(C(=O)OC)cc2)CC1
inhibition [2]: 1% (inactive)

CCCc1cc(=O)[nH]c(=S)[nH]1
inhibition [2]: 3% (inactive)

COc1ccc(CN2CC(C(=O)NCCCOC(C)C)CC2=O)cc1 (configuration not stated)
inhibition [2]: 3% (inactive)

COCCOC(=O)/C=C1/NC(=O)CS1
inhibition [2]: 0% (inactive)

CCOC(=O)N1CCC(NC(=O)CCN2C(=O)COc3ccccc32)CC1
inhibition [2]: 0% (inactive)

O=C(O)CC1SC(=Nc2cccc(C(F)(F)F)c2)NC1=O (configuration not stated)
inhibition [2]: 0% (inactive)

OC(CCN1CCCC1)(c1ccccc1)C1CCCCC1 (configuration not stated)
inhibition [2]: 1% (inactive)

O=C(CSCc1ccccn1)Nc1ccccc1
inhibition [2]: 0% (inactive)

S=c1[nH]nc(COc2ccccc2)n1C1CCCCC1
inhibition [2]: 0% (inactive)

CCCC(=O)Nc1ccccc1-c1nnn(CC(=O)Nc2ccc(OCC)cc2)n1
inhibition [2]: 0% (inactive)

Cc1cccc(-c2cc3nc4c(c(N5CCOCC5)n3n2)CCCC4)c1
inhibition [2]: 0% (inactive)

Cc1cc(NCCN(C)C)n2nc(-c3cccs3)cc2n1
inhibition [2]: 0% (inactive)

Brc1ccc2[nH]c3nc(SCCN4CCOCC4)nnc3c2c1
inhibition [2]: 0% (inactive)

CCCCC(=O)O[C@H]1CC[C@H]2[C@@H]3CCc4cc(O)ccc4[C@H]3CC[C@]12C
inhibition [2]: 6% (inactive)

O=C1CC(c2cccs2)CC2=C1C(c1ccccc1)n1ncnc1N2 (configuration not stated)
inhibition [2]: 3% (inactive)

O=C(NCc1ccccc1)C1CCCN1S(=O)(=O)c1cccc2cccnc12 (configuration not stated)
inhibition [2]: 0% (inactive)

CCCOc1ccc(N2CC(C(=O)Nc3ccc4c(c3)OCO4)CC2=O)cc1 (configuration not stated)
inhibition [2]: 6% (inactive)

Cc1cc2c(cc1C)-c1nnnn1C(C)(C)C2
inhibition [2]: 4% (inactive)

CC(C)(C)NC(=O)Cn1nnc(-c2cccs2)n1
inhibition [2]: 5% (inactive)

N#Cc1c(N)n(CCOC(=O)c2cccc(Br)c2)c2nc3ccccc3nc12
inhibition [2]: 3% (inactive)

CCCC(=O)Nc1ccc(OCC(=O)OC)cc1
inhibition [2]: 5% (inactive)

COc1ccc(NC(=O)c2cc(C3CC3)on2)c(OC)c1
inhibition [2]: 0% (inactive)

CCC(C)OC(=O)C1=C(C)NC2=C(C(=O)C(C(=O)OC)C(C)C2)C1c1ccc(N(C)C)cc1 (configuration not stated)
inhibition [2]: 0% (inactive)

Cc1nc2ccccc2cc1O
inhibition [2]: 0% (inactive)

CC(C)(C)c1ccc(C(=O)Nc2cnccn2)cc1
inhibition [2]: 2% (inactive)

CC(C(=O)N1CCCCC1)n1ncn2cccc2c1=O (configuration not stated)
inhibition [2]: 0% (inactive)

CCCCOC(=O)CN1C(=O)c2ccc(C(=O)OCCCC)cc2C1=O
inhibition [2]: 0% (inactive)

O=C(c1cnc2n(c1=O)CCS2)N(C1CCCCC1)C1CCCCC1
inhibition [2]: 0% (inactive)

O=C(Nc1ccc(N2CCCC2)cc1)c1ccc(Br)o1
inhibition [2]: 0% (inactive)

Cc1c(C(=O)O)oc2ccc(S(=O)(=O)NCc3ccccc3)cc12
inhibition [2]: 0% (inactive)
